Screen size: about 220,000 compounds; about 240 (0.11%) were called active.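 How the source made its calls: active means inhibition of 50% or more in the single-dose primary screen; inactive means inhibition below 50%.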 The list comes from a sample in which actives are over-represented; it also holds similar structures and randomly drawn compounds.

The subject of the test is hexokinase 1 [Trypanosoma brucei]. The experiment in a line: TbHK1 enzyme activity blockers – biochemical, G6PDH-coupled NADH absorbance, MLSCN library, primary screen (AID 1430). As to conditions: recombinant TbHK1, G6PDH-coupled NADH A340; at 10 µM; active compounds read high.
As usually defined, the inhibition is the change of the read-out against control, counted positive when it falls. Consider `O=C1/C(=C\Nc2ccccc2)CCN1c1ncccn1`, for which the inhibition is -65.9% (inactive).

Regarding `Cc1nc(-c2ccc(Cl)cc2)sc1C(=O)NN`, the inhibition was -13% (inactive).

With `COC(=O)C1CCN(CC(N)=O)CC1`, the inhibition was 60.6% (active).

Take `COc1cc(CN(C)Cc2nc3cc(C(F)(F)F)ccc3c(=O)[nH]2)ccc1OC(F)F`: the inhibition was 1.94% (inactive).

For `COCCNC(=O)c1ccc(-n2c(SCc3cccnc3)nc3ccccc3c2=O)cc1`, the inhibition is -6.28% (inactive).

As for `CSc1ccccc1NC(=O)Cc1ccc(Br)cc1`, the inhibition was 32.7% (inactive).

For the molecule `COC(=O)c1nc(NC(=O)c2ccc(C(C)(C)C)cc2)n[nH]1`, the inhibition was -1.14% (inactive).

For `CCOC(=O)CSC1=N/C(=C/c2ccc(-n3cncn3)cc2)C(=O)N1C(C)=O`, the inhibition is -7.02% (inactive).

For `COc1ccc(NC(=O)c2cc3nc(-c4ccccc4)cc(C)n3n2)cc1OC`, the inhibition was -16.7% (inactive).

`CC(C)CNC(=O)COC(=O)/C=C/c1ccco1`: the inhibition is -4.39% (inactive).

In the case of `CCOc1cnc(-c2c(-c3ccccc3Cl)noc2C)o1`, the inhibition was -3.33% (inactive).

As to `O=C(Oc1ccccc1Cl)c1ccc(N2CCOCC2)c([N+](=O)[O-])c1`, the inhibition was -7.89% (inactive).

As to `O=C(NNC(=O)c1csc(-c2cccnc2)n1)Nc1ccc(Cl)cc1`, the inhibition is 1.85% (inactive).

For `CC(=O)Nc1ccc(S(=O)(=O)N(CCc2ccccc2)CC(=O)N/N=C/c2ccc(C(=O)O)cc2)cc1`, the inhibition is -12.9% (inactive).

In the case of `Cc1nc2nc[nH]n2c(=O)c1C/C=C/c1ccccc1`, the inhibition was -2.13% (inactive).

On to `O=C1C(=O)N(c2ccccc2)c2ccccc21`, for which the inhibition was -11.4% (inactive).

Turning to `CCc1ccc(-c2nn(-c3ccccc3)cc2CSC(=N)N)cc1`, the inhibition was 14% (inactive).

On to `CCOCCCNC(=O)C(NC(=O)c1ccccc1O)c1ccccc1` (configuration not stated), for which the inhibition was -9.74% (inactive).

With `CCN(CC(=O)Nc1ccc(Cl)c(S(=O)(=O)N(C)C)c1)Cc1nc2ccccc2c(=O)[nH]1`, the inhibition was -2.75% (inactive).

Regarding `Cc1ccc(-c2csc(NC(=O)c3cnccn3)n2)cc1C`, the inhibition was -12.7% (inactive).

Turning to `O=S(=O)(Nc1ccc2cn[nH]c2c1)c1ccccc1`, the inhibition was -2.67% (inactive).

For the molecule `Cc1ccc(C)c(NC(=S)NNC(=O)c2csc(C)c2)c1`, the inhibition is 3.89% (inactive).

`Cc1ccc(C2=N/C(=C\c3ccc(OS(=O)(=O)c4ccc(C)cc4)cc3)C(=O)O2)cc1`: the inhibition is 2.44% (inactive).

Take `Cc1cc(=O)oc(C)c1C(=O)NC1CC(C)(C)NC(C)(C)C1`: the inhibition was -4.42% (inactive).

As for `COc1ccc(/C=N/S(=O)(=O)c2ccccc2)cc1OC`, the inhibition was -6.73% (inactive).

For the molecule `O=C(c1ccc(N2CCOCC2)c([N+](=O)[O-])c1)N1CCN(S(=O)(=O)c2cccs2)CC1`, the inhibition was -0.582% (inactive).

In the case of `Cc1ccc(-c2nc(SCC(=O)Nc3ccccc3OC(F)F)c3c(C)c(C(=O)O)sc3n2)cc1`, the inhibition was -36.7% (inactive).

`Cc1ccc(Oc2nc(-c3ccccn3)nc3ccccc23)cc1`: the inhibition was -12.7% (inactive).

As for `CC1CC(C)CN(S(=O)(=O)c2ccc(C(=O)NN3CCOCC3)cc2)C1` (configuration not stated), the inhibition is -4.58% (inactive).

`Cc1c(C(N)=O)sc2ncn(CCOc3ccccc3)c(=O)c12`: the inhibition was -3.42% (inactive).

On to `COc1ccc(/C=C/C(=O)Nc2c(C)nn(C)c2C)cc1COc1ccc(Br)cc1`, for which the inhibition is -11.6% (inactive).

Take `Cc1ccc(CNC(=O)COc2ccc(S(=O)(=O)NC(C)C)cc2)cc1`: the inhibition was -6.99% (inactive).

Turning to `CC(C)(C)c1ccc(C(=O)NCc2nnc(SCC(=O)N3CCCc4ccccc43)n2-c2ccccc2)cc1`, the inhibition was -3.07% (inactive).

In the case of `COC(=O)CN1C(=O)N/C(=C/c2ccc(OC)c(C)c2OC)C1=O`, the inhibition is -28.4% (inactive).

On to `O=[N+]([O-])c1cc(S(=O)(=O)N2CCCC2)ccc1NN=C1CCCC1`, for which the inhibition was 36.1% (inactive).

Take `COC(=O)Nc1ccc(S(=O)(=O)N2CCN(CCN3C(=O)C4C5C=CC(C5)C4C3=O)CC2)cc1` (configuration not stated): the inhibition was 1% (inactive).

Consider `OCCn1c(-c2ccccc2)csc1=Nc1ccccc1`, for which the inhibition was -11.3% (inactive).

Regarding `C=C(C)C(=O)Nc1cccc(C2=NOC3(C2)C[C@H](C(N)=O)N(C(=O)C(c2ccccc2)c2ccccc2)C3)c1` (some centres not stated), the inhibition is 7.7% (inactive).

On to `COc1ccc(C(C#N)Nc2ccccc2C)cc1` (configuration not stated), for which the inhibition is 4.57% (inactive).

For `COC(=O)c1ccc(NC(=S)NN2CCOCC2)cc1`, the inhibition was 0.284% (inactive).

`Fc1ccc(/C=N/Nc2nc(-c3cccnc3)nc3ccccc23)cc1`: the inhibition is -55.8% (inactive).

Regarding `Cc1cccc(-n2c(Cc3cc(=O)[nH]c(=O)[nH]3)nnc2SC(C)C)c1`, the inhibition was -4.19% (inactive).

With `COc1cccc(/C=N/Nc2cc(C)nc(-c3ccccc3O)n2)c1O`, the inhibition was -40% (inactive).

`COC(=O)c1ccc(/C=N/OCC(=O)Nc2cc(F)ccc2F)cc1`: the inhibition was -4.64% (inactive).

For `Cc1cc(OC(=O)c2ccccc2)c([N+](=O)[O-])c(=O)[nH]1`, the inhibition was -5.67% (inactive).

As for `CCCCN(C(=O)c1ccc(OC(F)(F)F)cc1)c1c(N)n(CCC)c(=O)[nH]c1=O`, the inhibition is 2.61% (inactive).

In the case of `N#Cc1ccc(Oc2ccc(C(F)(F)F)cc2NC(=O)c2ccc(F)cc2)cc1`, the inhibition was -2.47% (inactive).

Turning to `O=S(=O)(NC1CCCCC1)c1ccc(F)c2ccccc12`, the inhibition is 2.7% (inactive).

With `Cc1ccc(NC(=O)Nc2cc(-c3ccccc3)nn2C)cc1Cl`, the inhibition was -21.8% (inactive).

On to `CCCN1CNC(=S)N(CCc2ccccc2)C1`, for which the inhibition is -4.25% (inactive).

In the case of `CC(=O)O[C@]1(C(C)=O)CC[C@H]2[C@@H]3C=C(C)C4=CC(=O)CC[C@]4(C)[C@H]3CC[C@@]21C`, the inhibition was -3.98% (inactive).

Consider `Cn1nc(C(F)(F)F)cc1-c1ccc(/C=C(\C#N)C(=O)c2cccc(C(F)(F)F)c2)s1`, for which the inhibition was 20.2% (inactive).

With `CC(=O)Nc1ccc(NC(=O)C(C)OC(=O)c2ccccc2C(=O)c2ccc(Cl)c([N+](=O)[O-])c2)cc1` (configuration not stated), the inhibition is -6.27% (inactive).

Turning to `N#Cc1c(N)nc2c(c1N)CC(C(F)(F)F)O2` (configuration not stated), the inhibition is 4.59% (inactive).

Take `COC(=O)C(C(=O)Nc1cccc(C)n1)C1CCCCCC1` (configuration not stated): the inhibition was 5.11% (inactive).

As for `C/C(=N/Nc1ccc(Cl)cc1)c1cnnc(-c2ccccc2)n1`, the inhibition was -3.6% (inactive).

For the molecule `Cc1cc2nc(SCCN3CCOCC3)[nH]c2cc1C`, the inhibition is 2.94% (inactive).
